LYPLA1 inh: LYPLA1 (human) inhibition in PME1 counter-screen | O75608 | recombinant LYPLA1, FP-Rh probe fluorescence polarization | inhibition, % at 5.9 µM | hit rate 0.16% among 320,000;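 active = inhibition above the mean of all tested compounds plus 3 SD, set per campaign, cut at about 14% in these data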;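 also: inhibitors block serine hydrolase probe labeling of LYPLA1 so polarization falls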
Target sequence (O75608 whole entry, looked up): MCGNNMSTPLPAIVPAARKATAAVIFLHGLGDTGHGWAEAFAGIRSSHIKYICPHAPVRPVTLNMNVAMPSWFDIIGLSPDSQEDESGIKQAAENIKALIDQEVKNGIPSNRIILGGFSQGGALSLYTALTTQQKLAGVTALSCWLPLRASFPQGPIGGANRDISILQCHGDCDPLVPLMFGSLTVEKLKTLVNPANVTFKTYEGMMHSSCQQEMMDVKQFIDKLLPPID
LYPLA2 inh: LYPLA2 (human) inhibition in PME1 counter-screen. O95372. recombinant LYPLA2, FP-Rh probe fluorescence polarization. inhibition, % at 5.9 µM. hit rate 0.38% among 320,000. AID 2177;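 active = inhibition above the screen-wide mean plus 3 SD, limit set per campaign, cut at about 26% in these data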
Target sequence (O95372 whole entry, looked up): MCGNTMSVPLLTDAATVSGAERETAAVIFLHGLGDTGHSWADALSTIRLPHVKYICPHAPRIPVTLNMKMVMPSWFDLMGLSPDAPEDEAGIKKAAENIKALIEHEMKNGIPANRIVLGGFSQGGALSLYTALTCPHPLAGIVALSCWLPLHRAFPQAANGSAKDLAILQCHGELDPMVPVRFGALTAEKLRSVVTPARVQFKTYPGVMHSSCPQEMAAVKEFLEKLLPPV
Fam108B counter: blocks mouse Fam108B hydrolase in RBBP9 counter-screen; recombinant Fam108B, FP-Rh probe fluorescence polarization; inhibition, % at 9.51 µM; hit rate 0.33% among 300,000; AID 1947;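 active = inhibition above the screen mean inhibition plus 3 SD, computed separately per campaign, cut at about 18% in these data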;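 also: inhibitors lower polarization as less probe binds the enzyme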
PME-1 inh: blocks human protein phosphatase methylesterase 1 | Q9Y570 | recombinant PME-1, FP-Rh probe fluorescence polarization | inhibition, % at 5.9 µM | hit rate 0.53% among 320,000;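 active = inhibition above the campaign mean of all compounds plus 3 SD, cut at about 26% in these data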;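 also: competitive labeling of PME-1 active site by serine hydrolase directed probe; inhibitors block probe labeling so polarization falls and inhibition rises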
PAD4 FP inh: inhibitors of human PAD4; Q9UM07; recombinant PAD4, RCA probe fluorescence polarization; inhibition, % at 6.36 µM; hit rate 0.41% among 330,000;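 active = percent inhibition above a cutoff equal to the mean of all tested compounds plus 3 SD, cut at about 15% in these data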
GSTO1 counter: blocks human GSTO1 in RBBP9 counter-screen; hit rate 1.1% among 300,000; recombinant GSTO1, activity-based probe fluorescence polarization; P78417; AID 1974; inhibition, % at 5.96 µM;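 active = inhibition above the campaign mean inhibition plus 3 SD, cut at about 35% in these data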
A number is an active result; i = inactive; nt = not tested or not shown. Rows were chosen to be rich in hits. Some 1.8% of all compounds tested hit in one or more screens of this group.

SMILES	LYPLA1 inh	LYPLA2 inh	Fam108B counter	PME-1 inh	PAD4 FP inh	GSTO1 counter
COc1ccc(C2CC(c3ccc(OC)c(OC)c3)=NN2S(C)(=O)=O)cc1 (stereo not given)	i	i	i	33	i	i
CCN1C(=O)/C(=C2/Sc3ccccc3N2CC)S/C1=N\c1ncn[nH]1	i	i	i	33.8	i	i
CSc1ncccc1C(=O)Nc1nc2ccc(Oc3ccccc3)cc2s1	i	i	i	i	i	i
Cc1ccc2[nH]c(O)c(N=Nc3nc4ccccc4s3)c2c1	i	i	i	i	i	i
N#Cc1c(N)nc2c3c(sc(=N)c2c1N)NC(=O)CC3c1c(F)cccc1Cl (stereo not given)	i	i	i	63	i	35
O=C(c1cccs1)N1CCN(c2cc(Cl)ccc2Cl)CC1	i	i	i	i	i	i
CCc1nnc(NC(=O)CSc2nnc(COc3cccc(C)c3)o2)s1	i	i	i	i	i	35
CN1/C(=C/C=C(C#N)C#N)C(C)(C)c2ccccc21	i	i	i	51	i	i
COc1ccc(C(=O)c2sc3nc(-c4ccccc4)ccc3c2N)cc1	i	i	i	35	i	i
O=S1(=O)c2ccccc2N=NN1Cc1ccc(Cl)c(Cl)c1	i	i	i	i	i	35
c1ccc2c(c1)OCCc1c-2[nH]c2ccccc12	i	i	i	33	i	i
Cc1ccc(S(=O)(=O)N(C)C)cc1NC(=O)Cn1c(CN2CCOCC2)nc2ccccc2c1=O	i	i	i	i	i	i
O=C1CCN(S(=O)(=O)c2cccs2)c2ccc(C(F)(F)F)cc2N1	i	i	i	i	i	i
O=C(/C=C/c1cc[n+](CC(=O)c2ccc3cccc4c3c2CC4)cc1)c1ccc2cccc3c2c1CC3	78	83	i	i	i	i
CN(Cc1ccc(F)cc1)Cc1nc(CCc2ccccc2)no1	i	i	i	i	i	i
Cc1cc(C(=O)CN2C(=O)C(=O)N(CCC3=CCCCC3)C2=O)c(C)n1C	nt	nt	nt	nt	i	nt
Oc1ccc(Br)cc1C=Nc1ccc(Cl)cc1	i	i	i	i	i	i
Cc1nc2ccccc2n1/N=C/c1ccc([N+](=O)[O-])o1	i	i	i	i	i	36.7
O=C1c2ccccc2C(=O)N1c1cccc(-c2csc(Nc3ccc4c(c3)OCO4)n2)c1	i	i	21	i	i	62
Fc1ccc(C2=Nc3cccc4cccc(c34)N2)cc1	i	i	i	i	i	i
O=C(Nc1ccc2[nH]c3c(c2c1)CCCC3)c1ccco1	i	i	i	i	i	34.9
CCOC1(c2ccccc2)CC1C(=O)N/N=C/c1cccc([N+](=O)[O-])c1 (stereo not given)	i	i	i	i	i	i
COc1cc(C2C(C#N)=C(N)OC3=C2C(=O)CCC3)c([N+](=O)[O-])cc1OC (stereo not given)	i	i	19	i	i	38
C/C=C/C=C/C(=O)N1CC[C@]23c4ccccc4N[C@H]4N(C)c5cccc6c5[C@]42CCN([C@H]6C2OC2(C)C)[C@H]13 (stereo not given in full)	i	i	i	i	i	37
COC(CNC(=O)c1cn(C)c2ccc(S(=O)(=O)N(C)C3CCCCC3)cc2c1=O)OC	i	i	i	i	i	i
SMILES	LYPLA1 inh	LYPLA2 inh	Fam108B counter	PME-1 inh	PAD4 FP inh	GSTO1 counter
CC(C)OC(=O)CSc1nnc(-c2ccccn2)n1-c1ccccc1	i	i	i	i	i	37
O=C(N=C1SC2CS(=O)(=O)CC2N1c1ccccc1)c1cccc([N+](=O)[O-])c1 (stereo not given)	i	i	nt	i	i	nt
Cc1ccc(C2(C)NC(=O)N(CC(=O)NC(C)c3ccccc3)C2=O)cc1 (stereo not given)	i	i	i	i	i	i
CC(=O)Nc1cc(OC(C)=O)c2nonc2c1OC(C)=O	80.6	94.8	76.3	63.3	82.6	89.3
Cc1cccc(CN2CCN(C(=O)c3cccc4ccccc34)CC2)c1	i	i	i	i	i	i
O=C(O)/C=C/c1cn(-c2ccccc2)nc1-c1ccc(-c2ccc([N+](=O)[O-])cc2)o1	i	i	i	27.3	i	i
O=C(c1cc([N+](=O)[O-])ccc1N1CCCC1)N1CCCCC1	i	i	i	i	i	i
CCC(NC(=O)NCc1ccccc1)(C(F)(F)F)C(F)(F)F	i	i	i	i	i	i
COC(=O)c1cc(NC(=O)Cc2ccccc2[N+](=O)[O-])cc(C(=O)OC)c1	i	i	i	i	i	i
Nc1ccc2oc(-c3cc(Br)ccc3Cl)nc2c1	i	i	i	28	i	i
c1ccc(-c2nc3ccccc3[nH]2)cc1	i	i	i	i	i	i
COc1cccc(-c2ccc(C#N)c(SCC(=O)NCCc3cccc(Cl)c3)n2)c1	i	i	i	i	i	i
Cc1ccc(Cl)c(OCC(=O)NCc2ccco2)c1	i	i	i	i	i	i
CC1(C)CC(=O)C2=C(C1)N1C(=C(C#N)C2c2ccc(Cl)cc2)N=C(N)c2ccccc21 (stereo not given)	i	i	i	31.3	i	i
O=C(COC(=O)c1ccc([N+](=O)[O-])s1)NC(c1ccccc1)c1ccccc1	i	i	i	i	i	37.3
C/C(=N/Nc1ccnc2cc(Cl)ccc12)c1ccc(O)cc1	i	i	i	33.3	i	i
COc1ccc(N2C(=O)c3ccccc3C2O)cc1 (stereo not given)	i	i	i	i	i	i
O=C(Nc1ccc(N2CCCC2)cc1)C(Cl)c1ccccc1 (stereo not given)	i	i	i	i	i	35
COc1ccc(NC(=O)c2c[nH]n3c(=O)cc(C4CCN(C(=O)OC(C)(C)C)CC4)nc23)cc1Cl	i	i	i	33	i	i
O=C(c1ccc(Cl)nc1)N1CCN(C/C=C/c2ccccc2)CC1	i	i	i	i	i	i
O=C(O)c1ccccc1-c1ccccc1C(=O)Nc1ccc(-c2nc3cc(Cl)ccc3o2)cc1	i	i	i	31.1	i	i
COCCCNC(=O)/C(C#N)=C/c1ccc(OCC(=O)O)c(OC)c1	i	i	i	i	i	41
O=C1CCCc2c1sc1nc3n(c(=O)c21)CCCCC3	i	i	i	i	i	i
O=C1c2ccccc2C(=O)C1(O)O	i	i	nt	i	i	nt
COC(=O)c1ccc(NC(=O)C(=O)N2CCN(C(=S)Nc3ccccc3OC)CC2)cc1	i	i	i	i	i	i
Cc1cc(-c2nnc(SCC(=O)Nc3nc(-c4ccc(Cl)cc4)cs3)o2)no1	i	i	i	28	i	i
O=C(NCc1ccccc1)C1CCN(S(=O)(=O)c2ccc(Cl)cc2)CC1	i	i	i	44.5	i	i
CC(C)(C)NC(=O)NC(=O)CSc1nnc(COc2ccccc2Cl)o1	i	i	i	i	i	36
